Screening data from PubChem.
HepG2 tox = kills HepG2 cells in TGF-b inhibitor counter-screen; HepG2 CAGA-GFP viability, ATP luminescence, 18 h; Potency, µM (top dose mostly 46.1 µM), hits mostly cytotoxic; hit rate 0.76% among 410,000; AID 588856
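HepG2 CAGA-GFP cells (1000/well, DMEM with 1% FBS) received compound, then TGF-beta at 500 pg/mL final, and were incubated 18 hours at 37 degrees C. Viability was read by CellTiter-Glo luminescence. Media-only wells were set as complete cell-killing and DMSO as no toxicity.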
TGFb SMAD3 inh = blocks TGF-b signaling; Potency, µM (highest dose often 46.1 µM), usual class: inhibitors; HepG2 CAGA-GFP TGF-b/SMAD3 reporter, GFP fluorescence, 18 h; TGF-beta stimulated, 500 pg/mL final; hit rate 1.2% among 410,000; AID 588855; further: nearly all actives have a fitted effect of over 65% in size
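Smad-responsive CAGA-GFP expression was quantified in HEPG2 cells exposed to compounds and 500 pg/mL final TGF-beta for 18 h at 37 degrees C; unstimulated wells defined full inhibition.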
TDP1 block = inhibitors of human tyrosyl-DNA phosphodiesterase TDP1; Q9NUW8; recombinant TDP1, AlphaScreen DNA substrate cleavage; Potency, µM (titrated, usually from 130 µM), most hits filed as inhibitors; hit rate 0.28% among 350,000; AID 485290; further: nearly all actives have a fitted effect of over 40% in size
Target sequence (Q9NUW8 whole entry, looked up): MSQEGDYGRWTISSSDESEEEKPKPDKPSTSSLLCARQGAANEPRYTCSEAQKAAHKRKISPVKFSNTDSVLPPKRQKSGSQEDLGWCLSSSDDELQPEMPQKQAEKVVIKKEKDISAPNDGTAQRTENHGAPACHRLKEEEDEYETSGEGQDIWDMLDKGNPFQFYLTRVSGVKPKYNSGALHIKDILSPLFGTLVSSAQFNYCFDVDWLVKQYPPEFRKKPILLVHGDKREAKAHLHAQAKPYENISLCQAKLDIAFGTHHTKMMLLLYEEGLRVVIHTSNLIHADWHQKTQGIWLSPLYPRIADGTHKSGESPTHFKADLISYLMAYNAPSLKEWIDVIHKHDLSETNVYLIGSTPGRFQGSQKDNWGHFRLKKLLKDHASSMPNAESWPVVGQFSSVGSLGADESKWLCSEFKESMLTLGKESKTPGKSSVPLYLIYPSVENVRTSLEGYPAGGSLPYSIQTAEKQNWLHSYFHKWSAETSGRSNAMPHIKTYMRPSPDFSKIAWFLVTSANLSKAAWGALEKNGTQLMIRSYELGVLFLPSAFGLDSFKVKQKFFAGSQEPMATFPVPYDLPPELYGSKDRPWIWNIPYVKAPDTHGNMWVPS
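E. coli-derived human Tdp1, 1 nM final. Cpd preinc 15 min RT; substrate 15 nM final, 5 min RT; AS bead mix 10 ug/ml final, 10 min RT. Signal loss = tyrosine-FITC cleavage. No-enzyme wells = max signal.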
IL-1B inflam inh = blocks inflammasome-driven IL-1 beta release; hit rate 4.7% among 360,000; AID 743279; activity change, % at 57.5 µM; THP-1 LPS/ATP IL-1B secretion, AlphaLISA, 16 h; hits give low values; in the data active means activity change below about -50%; inconclusive means mostly about -30% to -49%
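THP-1 cells pretreated 1 hr with compounds (up to 57.5 uM final), then stimulated with LPS (250 ng/mL final) plus ATP (1.25 mM final); secreted IL-1B measured by AlphaLISA after 16 hr, decreased signal indicating inhibition.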
DT40 TDP1 no CPT = qHTS for Inhibitors of human tyrosyl-DNA phosphodiesterase 1 (TDP1): qHTS in cells in absence of CPT. Potency, µM (titrated, usually from 46.2 µM), hits mostly inhibitors. DT40 Tdp1-/- hTDP1 cells, no CPT, ATP luminescence, 48 h. hit rate 15% among 420,000; further: nearly all actives have a fitted effect of over 55% in size
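Camptothecin absent (DMSO only). Human TDP1-complemented DT40 knockout cells, 400 cells/well, 37 °C for minimum 48 hr; ATP measured via CellTiter-Glo, 30 min dark incubation, luminescence.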
TDP1 cell CPT = DT40-hTDP1 cell growth loss with CPT | chicken DT40 Tdp1-/-;hTDP1 cells + 20 nM CPT, ATP luminescence, 48 h | Potency, µM (titrated, usually from 46.2 µM), usual class: inhibitors | hit rate 12% among 420,000; further: nearly all actives have a fitted effect of over 55% in size
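Chicken DT40 Tdp1-/- cells complemented with human TDP1, 400 cells/well, exposed to compounds plus 20 nM camptothecin for at least 48 h at 37 C; viability read as ATP content by CellTiter-Glo luminescence.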
Hits are given with their value; [ ] = another dose, or the depositor's remark. This is a sample that favours compounds with a hit; in the whole collection about 18% have one here. Unless noted, the call rests on the fitted dose curve; in most records, active means well fitted curve in the direction sought with a large enough effect; inconclusive means small, poorly fitted or top-dose-only effect, or another doubt; inactive means no such curve, though single readings can be large; an effect the other way counts as inactive or inconclusive.

Results for CC(C)(C)c1ccccc1N=Cc1ccc2ccccc2n1 ?
HepG2 tox: inactive; TGFb SMAD3 inh: inactive; TDP1 block: inactive; IL-1B inflam inh: inactive; DT40 TDP1 no CPT: inactive; TDP1 cell CPT: inconclusive

How did Cn1c(-c2ccc(F)cc2)cnc1SCC(=O)N1CCCCC1 do in these assays?
HepG2 tox: inactive; TGFb SMAD3 inh: inactive; TDP1 block: inactive; IL-1B inflam inh: inactive; DT40 TDP1 no CPT: inactive; TDP1 cell CPT: inactive

Results for COc1ccc(-c2cn[nH]c2-c2ccc(OCc3ccccc3F)cc2O)cc1OC ?
HepG2 tox: inactive; TGFb SMAD3 inh: 16µM; TDP1 block: inactive; IL-1B inflam inh: inconclusive; DT40 TDP1 no CPT: 12µM; TDP1 cell CPT: 29µM

Results for NC(=O)c1cc(S(=O)(=O)NCC2CCC(C(=O)Nc3cccc(Cl)c3)CC2)cs1 (stereo not drawn) ?
HepG2 tox: inactive; TGFb SMAD3 inh: inactive; TDP1 block: inactive; DT40 TDP1 no CPT: inconclusive; TDP1 cell CPT: inconclusive

How did O=C(CSc1nnc(-c2csc3c2CCCC3)o1)Nc1ccccc1 do in these assays?
HepG2 tox: inactive; TGFb SMAD3 inh: inactive; TDP1 block: inactive; IL-1B inflam inh: -50; DT40 TDP1 no CPT: inconclusive; TDP1 cell CPT: inconclusive

Results for O=C(C[n+]1cc(-c2ccc(F)cc2)n2c1CCC2)N1c2ccccc2Sc2ccccc21 ?
HepG2 tox: inactive; TGFb SMAD3 inh: inconclusive; TDP1 block: inactive; IL-1B inflam inh: -50.1; DT40 TDP1 no CPT: 13µM; TDP1 cell CPT: 14.6µM

What do the screens show for `Nc1ncnc(Nc2ccccc2)n1`?
HepG2 tox: inactive; TGFb SMAD3 inh: inactive; TDP1 block: inactive; IL-1B inflam inh: inactive; DT40 TDP1 no CPT: inactive; TDP1 cell CPT: inactive

Results for COc1ccccc1-n1cc(-c2ccc(Br)cc2)[nH]c1=S ?
HepG2 tox: inactive; TGFb SMAD3 inh: inactive; IL-1B inflam inh: inactive; DT40 TDP1 no CPT: 13µM; TDP1 cell CPT: 16µM

Results for COc1ccc(OC)c(S(=O)(=O)Nc2ccc(Oc3ccccc3)cc2)c1 ?
HepG2 tox: inactive; TGFb SMAD3 inh: inconclusive; TDP1 block: inactive; IL-1B inflam inh: inactive; DT40 TDP1 no CPT: inconclusive; TDP1 cell CPT: inconclusive

How did O=C(CSc1nc2c(oc3ccccc32)c(=O)n1Cc1ccco1)Nc1ccccc1Cl do in these assays?
HepG2 tox: inactive; TGFb SMAD3 inh: inactive; TDP1 block: inactive; DT40 TDP1 no CPT: inconclusive; TDP1 cell CPT: inconclusive

What do the screens show for `CN1CCN(c2ccc(NC(=S)NC(=O)c3cccc4ccccc34)cc2)CC1`?
HepG2 tox: inactive; TGFb SMAD3 inh: inconclusive; TDP1 block: inactive; IL-1B inflam inh: -100; DT40 TDP1 no CPT: 12µM; TDP1 cell CPT: 23µM

How did CN(Cc1cnc2nc(N)nc(N)c2n1)c1ccc(C(=O)NC(CCC(=O)O)C(=O)O)c2ccccc12 (stereo not drawn) do in these assays?
HepG2 tox: inactive; TGFb SMAD3 inh: inactive; IL-1B inflam inh: inactive; DT40 TDP1 no CPT: 0.052µM; TDP1 cell CPT: 0.092µM

What do the screens show for `O=S(=O)(NCCc1ccccc1)c1ccc(N2CCCCS2(=O)=O)cc1`?
HepG2 tox: inactive; TGFb SMAD3 inh: inconclusive; TDP1 block: inactive; DT40 TDP1 no CPT: 23µM; TDP1 cell CPT: 18µM

How did Cc1nc2ccc(S(=O)(=O)NC(C(=O)N3CCN(c4ccc(Cl)cc4)CC3)C(C)C)cc2s1 (stereo not drawn) do in these assays?
HepG2 tox: inactive; TGFb SMAD3 inh: inconclusive; TDP1 block: inactive; DT40 TDP1 no CPT: inconclusive; TDP1 cell CPT: inconclusive

How did COc1ccc(S(=O)(=O)Nc2cc3c4c(c2)C(C)C(=O)N4CCC3)cc1OC (stereo not drawn) do in these assays?
HepG2 tox: inactive; TGFb SMAD3 inh: inactive; IL-1B inflam inh: inactive; DT40 TDP1 no CPT: inactive; TDP1 cell CPT: inactive

How did COCc1cc(C)nc(SCC[N+](C)(C)CC(=O)Nc2cccc(C(F)(F)F)c2)c1C#N do in these assays?
HepG2 tox: inactive; TGFb SMAD3 inh: inactive; TDP1 block: inactive; IL-1B inflam inh: -50.8; DT40 TDP1 no CPT: inconclusive; TDP1 cell CPT: 20.6µM

How did COc1ccc(-n2nc3c(c2NC(=O)C(=O)N2CCN(C)CC2)CSC3)cc1 do in these assays?
HepG2 tox: inactive; TGFb SMAD3 inh: inactive; TDP1 block: inactive; DT40 TDP1 no CPT: inactive; TDP1 cell CPT: inactive

What do the screens show for `Cc1[nH]n(-c2cccc3ccccc23)c(=O)c1/C=N/NC(=O)c1cccc([N+](=O)[O-])c1`?
HepG2 tox: inactive; TGFb SMAD3 inh: inactive; TDP1 block: inactive; IL-1B inflam inh: inactive; DT40 TDP1 no CPT: 1.3µM; TDP1 cell CPT: 2.1µM

How did N/C(=N\c1nc2ccccc2o1)NC(=O)/C=C/c1ccccc1 do in these assays?
HepG2 tox: inactive; TGFb SMAD3 inh: inactive; TDP1 block: inactive; IL-1B inflam inh: inactive; DT40 TDP1 no CPT: 18µM; TDP1 cell CPT: inconclusive

Results for Cc1cc(C)nc(NCCC(=O)O)n1 ?
HepG2 tox: inactive; TGFb SMAD3 inh: inactive; TDP1 block: inactive; IL-1B inflam inh: inactive; DT40 TDP1 no CPT: inactive; TDP1 cell CPT: inactive

Results for Cc1ccc(SCC(=O)Nc2nnc(-c3ccco3)o2)cc1 ?
HepG2 tox: inactive; TGFb SMAD3 inh: inactive; IL-1B inflam inh: inactive; DT40 TDP1 no CPT: 29µM; TDP1 cell CPT: inactive

What do the screens show for `CN1/C(=C\C(=S)NC(=O)c2cccc(Br)c2)C(C)(C)c2ccccc21`?
HepG2 tox: inactive; TGFb SMAD3 inh: inconclusive; TDP1 block: inactive; IL-1B inflam inh: inactive; DT40 TDP1 no CPT: 5.2µM; TDP1 cell CPT: 9.2µM

How did COc1ccc(NC(=O)CN(C)C(=O)c2ccc(OCc3ccccc3)c(OC)c2)cc1 do in these assays?
HepG2 tox: inactive; TGFb SMAD3 inh: inactive; TDP1 block: inactive; IL-1B inflam inh: inactive; DT40 TDP1 no CPT: inactive; TDP1 cell CPT: inactive

Results for CCS(=O)(=O)N1CCN(S(=O)(=O)c2ccc3c(c2)OCCO3)CC1 ?
HepG2 tox: inactive; TGFb SMAD3 inh: inactive; TDP1 block: inactive; IL-1B inflam inh: inactive; DT40 TDP1 no CPT: inactive; TDP1 cell CPT: inactive
